# Tau fluor cs = counter-screen for tau fibril formation inhibitors; tau K18 P301L Alexa594 fluorescence, heparin fibrillization; Potency, µM (doses to about 57.7 µM), inactives show at the top dose activity change, negative = decrease; actives 0.93% (n = 280,000); AID 1463; further: nearly all actives have a fitted effect of over 55% in size
#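 Human tau K18 P301L (15 uM unlabeled, 0.24 uM Alexa 594-labeled) in 100 mM sodium acetate pH 7 with 20 uM heparin, 6 hr at 37 C. ThT 30 uM added, 1 hr ambient; Alexa 594 FP and total fluorescence read at 555/632 nm.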
# HPGD inh = HPGD (human) dehydrogenase inhibition; P15428; purified HPGD, NADH fluorescence kinetic, PGE2 substrate; Potency, µM, inactives show at the highest dose activity change, negative = inhibition, usual class: inhibitors; actives 4.3% (n = 150,000); AID 894; active means well fitted inhibition curve with a large enough effect, not every such curve was filed as active; inconclusive means small, poorly fitted or top-dose-only effect, or another doubt; inactive means no such curve, though single readings can be large or run the other way
#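 20 nM HPGD preincubated 15 min at room temperature with compound in 50 mM Tris-HCl pH 8, 0.01% Tween 20. Started with 1 mM NAD+ and 30 uM prostaglandin E2; NADH fluorescence (360/450 nm) read 5 times over 30-s intervals, last minus first.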
# ALDH1A1 block = ALDH1A1 (human) enzyme inhibition; Purified ALDH1A1, NADH fluorescence, propionaldehyde substrate; AID 1030; P00352; actives 7.3% (n = 220,000); Potency, µM (top dose mostly 75.3 µM), inactives show at the highest dose activity, negative = inhibition, usual class: inhibitors; active means well fitted inhibition curve with a large enough effect, not every such curve was filed as active; inconclusive means small, poorly fitted or top-dose-only effect, or another doubt; inactive means no such curve, though single readings can be large or run the other way;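 further: plate controls were no enzyme wells and a reference inhibitor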
# Tau FP inhib = inhibitors of human tau fibril formation. P10636. K18 P301L tau heparin fibrillization, Alexa594 FP, 6 h. Potency, µM (series often up to 57.7 µM), without a hit: top-dose activity, negative = inhibition, actives largely listed as inhibitors. actives 0.39% (n = 280,000). AID 1468; further: nearly all actives have a fitted effect of over 55% in size
# Target sequence (P10636 561-689 P618L limits assumed): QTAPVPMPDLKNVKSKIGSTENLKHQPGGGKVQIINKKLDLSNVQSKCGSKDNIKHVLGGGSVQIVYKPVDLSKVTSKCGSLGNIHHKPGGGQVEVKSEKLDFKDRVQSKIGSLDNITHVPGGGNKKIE
#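 FP of Alexa 594-tau after heparin (20 uM) induction. Substrate: human K18 P301L, 15 uM unlabeled, 0.24 uM labeled. Buffer 100 mM sodium acetate pH 7. 6 hr, 37 C.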
# NPSR antagonist = antagonists of human neuropeptide S receptor cAMP signaling | Q6W5P4 | CHO-NPSR cells, cAMP TR-FRET, antagonist mode | Potency, µM (series often up to 38.3 µM), for inactives: at the highest dose activity change, negative = inhibition, most hits filed as inhibitors | actives 1% (n = 220,000); further: nearly all actives have a fitted effect of over 50% in size
# Target sequence (Q6W5P4 whole entry, looked up): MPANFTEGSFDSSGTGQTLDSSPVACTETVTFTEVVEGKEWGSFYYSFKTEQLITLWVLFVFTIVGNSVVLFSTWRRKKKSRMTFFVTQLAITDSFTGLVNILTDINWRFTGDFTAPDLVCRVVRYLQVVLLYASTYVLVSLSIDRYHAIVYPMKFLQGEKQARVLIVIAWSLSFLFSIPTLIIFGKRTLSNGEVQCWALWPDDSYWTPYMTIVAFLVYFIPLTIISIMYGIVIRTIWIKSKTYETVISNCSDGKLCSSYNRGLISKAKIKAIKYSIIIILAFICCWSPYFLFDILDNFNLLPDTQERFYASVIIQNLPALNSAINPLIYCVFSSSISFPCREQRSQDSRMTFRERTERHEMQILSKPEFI
# Tau fibril ThT = inhibitors of human tau fibril formation, thioflavin T binding; P10636; recombinant tau K18 P301L, heparin-induced fibrillization, ThT fluorescence; Potency, µM (highest dose often 57.4 µM), inactives show top-dose activity, negative = inhibition, most hits filed as inhibitors; actives 2.1% (n = 270,000); further: nearly all actives have a fitted effect of over 55% in size
#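 ThT emission at 510 nm, taken 1 hr after adding 30 uM dye, quantifies aggregates formed when 20 uM heparin acts on human tau K18 P301L for 6 hr at 37 C.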
# Active calls of the source: *; u = inconclusive; x = no result shown; [ ] = another dose, or the depositor's remark. Sampled rows, rich in hits. Any-hit rate of the full collection: about 9.5%. Unless noted, the call rests on the fitted dose curve; in most records, active means well fitted curve in the direction sought with a large enough effect; inconclusive means small, poorly fitted or top-dose-only effect, or another doubt; inactive means no such curve, though single readings can be large; an effect the other way counts as inactive or inconclusive. Unless noted, on the % scale 0 is the no-effect control and ±100 the full control effect; potency means the concentration at half of the fitted maximal effect.
SMILES,Tau fluor cs,HPGD inh,ALDH1A1 block,Tau FP inhib,NPSR antagonist,Tau fibril ThT
CC(C)S(=O)(=O)N1CCN(c2ccnc3cc(Cl)ccc23)CC1,-18.0%,x,14.1µM*,-7.2%,36.0%,-17.9%
Cn1c(=O)c(NC2CCCCC2)c2c3c(cccc31)C(=O)c1ccccc1-2,u,x,-9.9%,-0.9%,u,-14.6%
O=C1NN=C(CSc2n[nH]c(=S)s2)CS1,-5.3%,x,3.55µM*,-12.3%,2.7%,-8.1%
CCN1/C(=C/C=C/c2oc3ccc4ccccc4c3[n+]2CC)Oc2ccc3ccccc3c21,2.82µM*[fluorescent],x,0.1%,u,19.9%,1.12µM*
O=C(CSc1nc2ccccc2c(=O)n1-c1ccccc1)N/N=C/C=C/c1ccccc1[N+](=O)[O-],-27.9%,x,2.82µM*,-9.6%,-18.5%,-11.8%
Cc1ccc(OCc2nc(-c3ccccn3)no2)c(Br)c1,-15.3%,17.8µM*,u,4.4%,u,u
O=C(C1CC1)N1CCN(c2ccnc3cc(Cl)ccc23)CC1,-5.4%,x,42.0%,-1.3%,-7.2%,-11.2%
O=C1NN(c2ccc(Cl)cc2)C(=O)/C1=C\c1ccc(-c2cccc(C(=O)O)c2)o1,10µM*[quencher],x,u,u,-5.9%,7.94µM*
O=C(CN1CC[n+]2c(-c3cccs3)csc21)c1ccc(-c2ccccc2)cc1,22.2%,x,8.1%,5.1%,-23.2%,27.0%
COc1ccc(/C=C/C(=O)c2ccc(OC)cc2OC)c(OC)c1,-19.2%,x,1.5%,5.2%,47.4%,u
O=C(N/N=C/c1c[nH]c2ccccc12)c1ccn[nH]1,-3.5%,x,-6.2%,10.0%,-4.3%,u
COc1ccc(CN=Cc2c(O)[nH]c3ccccc23)cc1,u,x,-2.1%,-2.4%,-4.2%,u
CCC(C)(C)NC(=O)C(c1ccc(C)cc1)N(Cc1ccco1)C(=O)CCC(=O)Nc1nccs1 (centres undefined),-5.8%,-8.0%,-2.1%,-0.6%,-13.4%[46.1 µM],-5.8%
CN=c1scc(-c2cccs2)n1/N=C/c1ccccc1O,-2.9%,u,2.5%,-7.8%,-44.0%,10.6%
CCCn1c(=N)n(CCOc2ccc(OC)cc2)c2ccccc21,-4.4%,-0.5%,4.4%,-1.7%,-8.0%[46.1 µM],-8.0%
COc1cc(/C=N/NC(=O)c2cccnc2)ccc1OS(=O)(=O)c1cc(C)ccc1C,u,-15.4%,-6.3%,u,3.4%,-13.4%
COc1ccccc1N1CCN(C(=O)c2cc3ccc4ccc(C)[nH]c4c3n2)CC1,-17.2%,x,x,12.0%,x,u
O=C(CSC1=NCCS1)Nc1ccccc1F,-15.1%,28.2µM*,8.91µM*,-3.2%,-10.0%[46.1 µM],u
CC(=O)c1cccc(NC(=O)CN(C)Cc2ccc(OC(F)F)cc2)c1,-0.9%,x,11.2µM*,-0.6%,9.1%,-0.8%
CCC1CN(C(=O)N2CCC(C(=O)N3CCN(c4ccccc4F)CC3)CC2)c2ccccc2O1 (centres undefined),14.1µM*[quencher],x,x,10.5%,x,u
CCn1c(C)cc(/C=C2/SC(=S)N(CC(=O)O)C2=O)c1C,0.2%,x,11.8%,3.9%,-12.8%,u
Cc1ccc(CN2CCC(CO)(CC3CCCCO3)CC2)o1 (centres undefined),-4.9%,x,6.2%,-0.7%,-6.3%,-12.0%
COc1ccc(-c2nc(CN3CCN(c4ccccc4OC)CC3)c(C)o2)cc1,-4.5%,x,6.6%,6.6%,-12.4%,u
CN(Cc1nc(-c2ccccn2)no1)S(=O)(=O)c1ccc(Cl)cc1,-7.3%,25.1µM*,u,1.5%,5.1%[46.1 µM],-6.9%
CN(Cc1cccs1)C(=O)/C=C/c1ccccc1[N+](=O)[O-],-11.3%,x,3.16µM*,-2.3%,-18.0%,-11.2%
